In the assay the test system is Vero E6 infected with SARS-CoV-2. In words: SARS-CoV-2 infection rate relative to infected DMSO; higher = more infection, active = 60 or less. The settings on record: 24 h.
On to `CN[C@@H](C)C(=O)N[C@H](C(=O)N1CCC[C@H]1C(=O)Nc1sc(-c2ncco2)nc1-c1ccccc1)C1CCCCC1` (10 µM), for which the SARS-CoV-2 infection rate is 102% (inactive).
In the case of `CCCCc1nn(-c2ccccc2C(F)(F)F)c(=O)n1Cc1ccc(-c2ccccc2S(=O)(=O)NC(=O)c2sccc2C)cc1` (10 µM), the SARS-CoV-2 infection rate was 104% (inactive).
Take `N[C@@H](C(=O)O)c1ccc(C(=O)O)c(C(=O)O)c1` (racemic) (10 µM): the SARS-CoV-2 infection rate is 98.2% (inactive).
Regarding `O=S(=O)(N[C@H]1CC[C@@](c2cc(F)ccc2F)(S(=O)(=O)c2ccc(Cl)cc2)CC1)C(F)(F)F` (10 µM), the SARS-CoV-2 infection rate is 104% (inactive).
As for `Cc1[nH]c(/C=C2\C(=O)Nc3ccc(F)cc32)c(C)c1C(=O)NCCN1CCCC1` [toceranib] (0.833333 µM), the SARS-CoV-2 infection rate is 26% (active).
On to `COc1cc(C)c(/C=C/C(C)=C/C=C/C(C)=C/C(=O)O)c(C)c1C` [acitretin] (10 µM), for which the SARS-CoV-2 infection rate was 116% (inactive).
Take `CCCCOC(=O)c1ccc(N)cc1` [butamben] (10 µM): the SARS-CoV-2 infection rate was 108% (inactive).
The figure for `Cc1[nH]c2ccc(O)cc2c1CCN` [2-methyl-5-hydroxytryptamine] (10 µM) is 108% (inactive); for `COCCN1CCN(Cc2ccc(-c3n[nH]c4c3C(=O)c3c(NC(=O)NN5CCOCC5)cccc3-4)cc2)CC1` (10 µM) it is 117% (inactive); for `NS(=O)(=O)c1ccc2c(c1)C1C=CCC1C(c1ccc(Br)cc1)N2` (stereo not given) (10 µM) it is 95% (inactive).
On to `CC1(C)O[C@@H]2C[C@H]3[C@@H]4C[C@H](F)C5=CC(=O)C=C[C@]5(C)[C@H]4[C@@H](O)C[C@]3(C)[C@]2(C(=O)CO)O1` [flunisolide] (10 µM), for which the SARS-CoV-2 infection rate was 109% (inactive).
With `COCCOCCOc1ccc(C2=N[C@@](C)(C(=O)O)CS2)c(O)c1` (10 µM), the SARS-CoV-2 infection rate is 102% (inactive).
The figure for `CC(=O)c1ccc2c(c1)N(CCCN(C)C)c1ccccc1S2` [acepromazine] (10 µM) is 104% (inactive); for `CO[C@@]1(NC(=O)C(C(=O)O)c2ccc(O)cc2)C(=O)N2C(C(=O)O)=C(CSc3nnnn3C)CO[C@@H]21` (stereo not given in full) [moxalactam] (10 µM) it is 110% (inactive); for `CO[C@H]1C[C@@H]2CC[C@@H](C)[C@@](O)(O2)C(=O)C(=O)N2CCCC[C@H]2C(=O)O[C@H]([C@H](C)C[C@@H]2CC[C@@H](O)[C@H](OC)C2)CC(=O)[C@H](C)/C=C(\C)[C@@H](O)[C@@H](OC)C(=O)[C@H](C)C[C@H](C)/C=C/C=C/C=C/1C` [sirolimus] (10 µM) it is 104% (inactive).
With `CC(=O)Oc1cc2c(s1)CCN(C(C(=O)C1CC1)c1ccccc1F)C2` (stereo not given) [prasugrel] (10 µM), the SARS-CoV-2 infection rate was 108% (inactive).
Turning to `CC1(C)S[C@@H]2[C@H](NC(=O)[C@H](NC(=O)N3CCNC3=O)c3ccccc3)C(=O)N2[C@H]1C(=O)O` [azlocillin] (10 µM), the SARS-CoV-2 infection rate is 104% (inactive).
Regarding `CCN1CCC(n2cc(CNc3cc(Cl)c4ncc(C#N)c(Nc5ccc(F)c(Cl)c5)c4c3)nn2)CC1` [cot-inhibitor-2] (10 µM), the SARS-CoV-2 infection rate is 40.5% (active).
To `CCOc1cc(OCC)c(C(=O)CCC(=O)O)cc1OCC` [trepibutone] (10 µM) belongs 106% (inactive); to `Cc1cn2nc([C@@H]3CCCCN3C(=O)c3cc(Cl)ccc3NS(C)(=O)=O)cc2nc1N1CC[C@H](N)C1` [presatovir] (10 µM), 89% (inactive); to `NC(=O)NC1NC(=O)NC1=O` (stereo not given) [allantoin] (10 µM), 104% (inactive).
The figure for `COC(=O)N1CC[C@@H]2[C@H]1CCC[C@@]2(O)C#Cc1cccc(C)c1` [mavoglurant] (10 µM) is 112% (inactive).
To `CN(C)CCOC(c1ccccc1)c1ccccc1` [diphenhydramine] (10 µM) belongs 86.5% (inactive); to `NC(Cc1ccc(I)cc1)C(=O)O` (stereo in doubt) [4-iodo-L-phenylalanine] (10 µM), 105% (inactive); to `C[C@@]12CC[C@@H]3[C@@](CC[C@H]4[C@@]3(C)CCC[C@@]4(C)C(=O)O)(CC1=O)C2` [isosteviol] (10 µM), 100% (inactive).
With `O=[N+]([O-])c1cnc(Sc2nnc(O)n2-c2ccc3c(c2)OCCO3)s1` (0.833333 µM), the SARS-CoV-2 infection rate is 76.5% (inactive).
In the case of `C[C@@H]1CN(Cc2ccc(F)cc2)CCN1C(=O)COc1ccc(Cl)cc1NC(N)=O` (10 µM), the SARS-CoV-2 infection rate was 112% (inactive).
The figure for `C[C@]12CCC(=O)C(O)=C1CC[C@@H]1[C@@H]2CC[C@]2(C)C(=O)CC[C@@H]12` [formestane] (10 µM) is 115% (inactive); for `O=[N+]([O-])c1cncn1CCN1CCOCC1` [nimorazole] (10 µM) it is 91.5% (inactive); for `Cn1c(=O)c2c(ncn2CC2OCCO2)n(C)c1=O` [doxofylline] (10 µM) it is 106% (inactive).
The figure for `COc1ccc(C(=O)Nc2sc3c(c2C(N)=O)CCCC3)cc1OC` (10 µM) is 96.5% (inactive).
Consider `O=C1C(O)=C(O)C(=O)C(O)=C1O` [tetroquinone] (10 µM), for which the SARS-CoV-2 infection rate is 106% (inactive).
As for `Cn1cnnc1Sc1c([N+](=O)[O-])ncn1C` (10 µM), the SARS-CoV-2 infection rate is 87% (inactive).
For the compound `C=C(C)[C@@H]1CC[C@]2(CO)CC[C@]3(C)[C@H](CC[C@@H]4[C@@]5(C)CC[C@H](O)C(C)(C)[C@@H]5CC[C@]43C)[C@@H]12` (10 µM), the SARS-CoV-2 infection rate is 99.5% (inactive).
The figure for `CO[C@H]1C[C@H](O[C@H]2[C@H](C)O[C@@H](O[C@@H]3/C(C)=C/C[C@@H]4C[C@@H](C[C@]5(C=C[C@H](C)[C@@H](C6CCCCC6)O5)O4)OC(=O)[C@@H]4C=C(C)[C@@H](O)[C@H]5OC/C(=C\C=C\[C@@H]3C)[C@]54O)C[C@@H]2OC)O[C@@H](C)[C@@H]1O` [doramectin] (0.833333 µM) is 104% (inactive); for `O=c1[nH]c2ccccc2n1CCCN1CCC(n2c(=O)[nH]c3cc(Cl)ccc32)CC1` [domperidone] (10 µM) it is 110% (inactive); for `O=c1ccc2cc3ccoc3cc2o1` [psoralen] (10 µM) it is 108% (inactive).
Turning to `CCC[C@H](N[C@@H](C)C(=O)N1[C@H](C(=O)O)C[C@@H]2CCCC[C@@H]21)C(=O)O` [perindoprilat] (10 µM), the SARS-CoV-2 infection rate was 104% (inactive).
Turning to `Cl/C=C\C[N+]12CN3CN(CN(C3)C1)C2` [1-((Z)-3-chloroallyl)-1,3,5,7-tetraazaadamantan-1-ium] (10 µM), the SARS-CoV-2 infection rate was 99% (inactive).
To `OCC(O)CN1CCN(c2ccccc2)CC1` (stereo not given) [dropropizine] (10 µM) belongs 103% (inactive).

(Values after the supplement of paper PMC13380429.)
